PubChem BioAssay (Tox21)
Results filed as inconclusive are left out. Calls of active or inactive are those of the source. Calls come from the whole dose curve; as a rule, active = well fitted activation curve with a large enough effect in the signal ratio in the repeat runs, with a control signal flat (not every such curve was filed as active); inconclusive = weak or mixed curves, or effect the other way; inactive = no such curve, though single readings can be large or run the other way; the % refers to the signal ratio.

Each compound was assayed against Androgen receptor (Homo sapiens) (UniProt P10275) (assay: qHTS assay to identify small molecule agonists of the androgen receptor (AR) signaling pathway (AID 743036)). Settings: HEK293 AR-UAS-bla GripTite, beta-lactamase FRET ratio, 16 h; series mostly up to 62.4 µM.
Androgen receptor (Homo sapiens), sequence (P10275 whole entry, looked up): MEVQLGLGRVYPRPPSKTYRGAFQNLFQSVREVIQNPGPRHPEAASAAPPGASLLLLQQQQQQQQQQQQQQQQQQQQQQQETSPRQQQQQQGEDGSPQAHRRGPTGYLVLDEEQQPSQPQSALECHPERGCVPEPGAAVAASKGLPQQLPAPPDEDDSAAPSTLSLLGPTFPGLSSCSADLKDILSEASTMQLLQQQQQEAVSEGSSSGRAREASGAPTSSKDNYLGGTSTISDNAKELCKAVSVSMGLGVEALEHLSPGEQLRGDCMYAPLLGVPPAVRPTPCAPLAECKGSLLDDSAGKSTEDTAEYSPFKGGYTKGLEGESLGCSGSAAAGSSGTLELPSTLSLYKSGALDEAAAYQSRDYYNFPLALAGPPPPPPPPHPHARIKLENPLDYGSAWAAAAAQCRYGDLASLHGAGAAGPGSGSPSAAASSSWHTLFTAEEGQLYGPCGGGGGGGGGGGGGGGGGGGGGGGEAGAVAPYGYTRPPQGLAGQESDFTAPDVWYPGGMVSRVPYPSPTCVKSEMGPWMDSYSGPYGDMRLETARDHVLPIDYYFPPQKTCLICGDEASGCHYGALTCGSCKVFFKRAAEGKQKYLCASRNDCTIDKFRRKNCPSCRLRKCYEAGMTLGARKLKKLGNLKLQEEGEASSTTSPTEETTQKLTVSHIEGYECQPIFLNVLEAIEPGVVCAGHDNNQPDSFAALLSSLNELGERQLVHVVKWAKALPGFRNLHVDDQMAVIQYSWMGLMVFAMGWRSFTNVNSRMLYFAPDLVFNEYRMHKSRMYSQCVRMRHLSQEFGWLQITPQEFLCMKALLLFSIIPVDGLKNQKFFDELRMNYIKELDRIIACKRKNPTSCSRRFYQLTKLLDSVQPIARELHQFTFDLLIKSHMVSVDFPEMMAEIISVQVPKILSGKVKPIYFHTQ
From the text: U.S. Tox21 Program National Center for Advancing Translational Sciences [NCATS] NIH Chemical Genomics Center [NCGC] U.S. Environmental Protection Agency [EPA] National Institutes of Environmental Health Sciences [NIEHS] National Toxicology Program [NTP] U.S. Food and Drug Administration [FDA] Tox21 Assay Overview: Androgen receptor (AR), a nuclear hormone receptor, plays a critical role in AR-dependent prostate cancer and other androgen related diseases. Endocrine disrupting chemicals (EDCs) and their interactions with steroid hormone receptors like AR may cause disruption of normal endocrine function as well as interfere with metabolic homeostasis, reproduction, developmental and behavioral functions. To identify the compounds that activate AR signaling, GeneBLAzer AR-UAS-bla-GripTite cell line (Invitrogen, Carlsbad, CA, USA) containing a beta-lactamase reporter gene under the control of an Upstream Activator Sequence (UAS) stably integrated into HEK293 cells was used to screen the Tox21 10K compound library.
Tox21 Assay Protocol Summary: AR-bla cells were dispensed at 2,000 cells/6 uL/well of assay medium into black wall/clear-bottom 1536-well plates using a Multidrop Combi (ThermoFisher Scientific, Waltham, MA) dispenser. After the assay plates were incubated at 37C and 5% CO2 for 4 h, 23 nL of compounds dissolved in DMSO, positive controls or DMSO only was transferred to the assay plate by a Pintool station (Kalypsys, San Diego, CA). The plates were incubated at 37C and 5% CO2 for 16 h. Then 1 uL of LiveBLAzerTM B/G FRET substrate was added using a Bioraptr Flying Reagent Dispenser (FRD) workstation (Beckman Coulter, Indianapolis, IN, USA). The plates were incubated at room temperature for 2 h, and fluorescence intensity was measured by an Envision plate reader (PerkinElmer, Shelton, CT).

| SMILES | outcome |
| --- | --- |
| Cc1ccc(O)cc1 | inactive |
| CCCCC(CC)COC(=O)/C=C/c1ccc(OC)cc1 (stereo not given) | inactive |
| Cc1ccc(C)c(OCCCC(C)(C)C(=O)O)c1 | inactive |
| c1ccc2[nH]ccc2c1 | inactive |
| CCCN(CCC)S(=O)(=O)c1ccc(C(=O)O)cc1 | inactive |
| CC(C)(Oc1ccc(C2CC2(Cl)Cl)cc1)C(=O)O (stereo not given) | inactive |
| Cc1cc(=O)n(-c2ccccc2)n1C | inactive |
| C1N2CN3CN1CN(C2)C3 | inactive |
| CC(C)[C@@H]1CC[C@@H](C)C[C@H]1O | inactive |
| O=C(c1ccccc1)c1ccccc1 | inactive |
